Nrf2 block: blocks Nrf2 signaling; A549 ARE-Fluc reporter, luciferase luminescence, 18-24 h; Potency, µM (highest dose often 46 µM), inactives show at the highest dose activity change, negative = inhibition, most hits filed as inhibitors; 360,000 compounds, 2.1% hits; AID 504444; further: on the % scale 0 is the no-effect control and ±100 the full control effect; nearly all actives have a fitted effect of over 60% in size
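A549 ARE_Fluc cells, 5000/well, 5% FBS OPTI-MEM; compounds in dose-response, 18-24 h at 37 °C/5% CO2; CellTiter-Fluor viability read (Ex 405/Em 525), then BugLite luciferase luminescence = Nrf2 activity.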
Nrf2 ARE act: activates Nrf2 signaling; 410,000 compounds, 0.31% hits; Potency, µM (top dose mostly 46.1 µM), for the others: at the highest dose activation, usual class: activators; AREc32 ARE-luciferase reporter (MCF7-derived line), luminescence, 24 h; further: % of control where 0% means no effect; nearly all actives have a fitted effect of over 65% in size
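Steps: seed AREc32_Fluc cells (1000/well, 5% FBS OPTI-MEM); incubate overnight at 37 deg C; add 23 nL compound; incubate 24 hr; add Steady-Glo; hold 30 min RT; read luminescence.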
ATXN2 expr inh: reduces ATXN2 reporter expression in HEK-293 cells; 360,000 compounds, 0.72% hits; Potency, µM (titrated, usually from 57 µM), inactives show at the highest dose activity change, negative = inhibition, hits mostly inhibitors; HEK-293 ATXN2-luciferase reporter, luminescence, 24 h; further: on the % scale 0 is the no-effect control and ±100 the full control effect; nearly all actives have a fitted effect of over 55% in size
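ATXN2-luciferase reporter cells (luciferase flanked by upstream and downstream ATXN2 gene portions) were treated 24 h at 37 °C with compounds at up to 57 uM. SteadyGlo luminescence gave expression; GF-AFC fluorescence gave viability.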
S2 tox: reduces viability in counter-screen for ATXN expression inhibitors. S2 cells (HEK-293 line with an ATXN2-luciferase reporter) viability, CellTiter-Fluor protease fluorescence, 24 h. Potency, µM (top dose mostly 56.7 µM), most hits filed as cytotoxic. 400,000 compounds, 0.49% hits; further: nearly all actives have a fitted effect of over 40% in size
A549 viability: kills or reduces viability of A549 cells in Nrf2 counter-screen; A549 ARE-Fluc cells, CellTiter-Fluor viability, 18-24 h; 390,000 compounds, 0.16% hits; Potency, µM (doses to about 46 µM), for the others: top-dose activity change, negative = cytotoxicity, actives largely listed as inhibitors; AID 504648; further: on the % scale 0 is the no-effect control and ±100 the full control effect
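A549 ARE-Fluc cells in 5% FBS OPTI-MEM, 5000 cells/well, rested 2 h then exposed to compounds in concentration-response for 18-24 h at 37 °C. Viability by CellTiter-Fluor fluorescence (Ex 405/Em 525) after 30 min; luciferase luminescence (BugLite, 15 min, RT) read afterwards.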
* = called active by the depositor. A selection: hits, their analogues and other compounds. The true share with any hit is near 2.9%. The call rests on the fitted dose curve; in most records, active means well fitted curve in the direction sought with a large enough effect; inconclusive means small, poorly fitted or top-dose-only effect, or another doubt; inactive means no such curve, though single readings can be large; an effect the other way counts as inactive or inconclusive. Potency means the concentration at half of the fitted maximal effect.

`CCOC(=O)C1CCCN(c2c(C(=O)c3ccc(C)cc3)cnc3ccc(OCC)cc23)C1` (stereo not drawn) gave Nrf2 block 23µM*, Nrf2 ARE act 0% and A549 viability inconclusive.
Screening COc1ccc2oc3cc(C)[n+]([O-])c(-c4ccc(C)cc4)c3c2c1 returned Nrf2 block 26µM*, Nrf2 ARE act 4%, ATXN2 expr inh -27%, S2 tox inactive and A549 viability inconclusive.
Screening Cc1cc(C)n(-c2cc(N3CCN(C(=O)c4cccc(Br)c4)CC3)ccc2[N+](=O)[O-])n1 returned Nrf2 block inconclusive, Nrf2 ARE act 0%, ATXN2 expr inh -29%, S2 tox inactive and A549 viability inconclusive.
Screening CCCC(=O)c1cc2c(cc1NC(=O)c1cccs1)OCCO2 returned Nrf2 block 6%, Nrf2 ARE act 3%, ATXN2 expr inh -14%, S2 tox inactive and A549 viability 1%.
For COc1ccc(-c2nc(CN3CCC(C(=O)NCCCOC(C)C)CC3)c(C)o2)cc1OC the results were Nrf2 block 7%, Nrf2 ARE act 0%, ATXN2 expr inh 4%, S2 tox inactive and A549 viability -1%.
O=C(N/N=C/c1ccc([N+](=O)[O-])o1)c1cc(-c2ccc(-c3ccccc3)cc2)nc2ccccc12 was read as Nrf2 block inconclusive, Nrf2 ARE act 17%, ATXN2 expr inh inconclusive, S2 tox inconclusive and A549 viability -28%.
Screening CCCCN(CC)CCCNC(=O)CC1Nc2ccccc2NC1=O (stereo not drawn) returned Nrf2 block -6%, Nrf2 ARE act 0%, ATXN2 expr inh -3%, S2 tox inactive and A549 viability -4%.
`COc1ccccc1Nc1ccc(NC(=O)c2cccc([N+](=O)[O-])c2C)cc1` gave Nrf2 block 10µM*, Nrf2 ARE act 8%, S2 tox inconclusive and A549 viability -22%.
Screening CCOc1ccc(S(=O)(=O)Nc2ccc(C(=O)NCC(c3ccc(OC)cc3)N3CCOCC3)cc2)cc1 (stereo not drawn) returned Nrf2 block 7%, Nrf2 ARE act -1%, ATXN2 expr inh 7%, S2 tox inactive and A549 viability 0%.
Screening COc1cccc(NC(=O)NCCCSC2CCCCC2)c1 returned Nrf2 block -25%, Nrf2 ARE act 0%, ATXN2 expr inh 3%, S2 tox inactive and A549 viability -3%.
For COC(=O)C1=C(C)NC2=C(C(=O)CCC2)C1c1cn(Cc2ccc(Br)cc2)nc1-c1ccccc1 (stereo not drawn) the results were Nrf2 block inconclusive, Nrf2 ARE act 0%, ATXN2 expr inh -7%, S2 tox inactive and A549 viability -14%.
O=C(NCCN1CCOCC1)c1ccc(CS(=O)c2ccccc2Cl)o1 (stereo not drawn) was read as Nrf2 block -18%, Nrf2 ARE act -1%, ATXN2 expr inh 1%, S2 tox inactive and A549 viability 2%.
`Cc1ccccc1OCC(=O)Nc1ccccc1CO` gave Nrf2 ARE act 10µM*, ATXN2 expr inh 5%, S2 tox inactive and A549 viability 8%.
For Cc1ccnc(NC(=O)C2CCN(S(=O)(=O)c3ccc4ccccc4c3)CC2)c1 the results were Nrf2 block 7%, Nrf2 ARE act 0%, ATXN2 expr inh 19%, S2 tox inactive and A549 viability -10%.
For O=C(CCc1ccccc1)NNC(=O)c1ccc(Cl)cc1 the results were Nrf2 block -25%, Nrf2 ARE act 0%, ATXN2 expr inh -8%, S2 tox inactive and A549 viability 2%.
For COc1ccc(Cn2c(C(=O)O)c(CNC3CCCC3)c3ccc(OC)cc32)cc1 the results were Nrf2 block 7%, Nrf2 ARE act 1%, ATXN2 expr inh -3%, S2 tox inconclusive and A549 viability inconclusive.
`CCCCCCCCN1C(=O)[C@H](CC(=O)NCCCC)C[C@@]2(C(=O)OC)CCCCC=C12` gave Nrf2 ARE act 0%, ATXN2 expr inh -15% and S2 tox 28µM*.
For O=C(N/N=C/c1ccccc1)c1ccc(CN2C(=O)c3cccc4cccc2c34)cc1 the results were Nrf2 block -8%, Nrf2 ARE act 1%, ATXN2 expr inh -14%, S2 tox inactive and A549 viability 14%.
C=C1C(=O)[C@@]23C(CC[C@@H]1[C@H]2O)[C@@]12CO[C@]3(O)[C@@H](O)[C@@H]1C(C)(C)CC[C@@H]2O (stereo partly drawn) was read as ATXN2 expr inh 9.7µM*.

From PubChem
